Bioassay records as filed in PubChem BioAssay.
This is a sample that favours compounds with a hit; in the whole collection about 7.4% have one here.
MITF inh: blocks MITF activity; AID 2240; actives 0.28% (n = 37,000); TRPM1 promoter luciferase, luminescence, 24 h; inhibition, % (no concentration beside the values); in the data active means inhibition above about 85%; inconclusive means no clear call, values can overlap the other calls; inactive means below about 68%;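 further: human melanocyte line stably carrying TRPM1 promoter luciferase reporter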
NOMO-1 viab: STK33 inhibitor candidate reducing NOMO-1 cell viability; actives 7.5% (n = 37,000); NOMO-1 AML viability, CellTiter-Glo luminescence, 72 h; AID 2330; inhibition, % (concentration not given with the values); in the data active means inhibition above about 80%; inconclusive means no clear call, values can overlap the other calls
YB-1 expression: YB-1 expression inhibition; delta delta Cp (YB-1 minus CDIP) (concentration not given with the values); U2OS, qRT-PCR YB-1 vs CDIP delta delta Cp, 16 h; stronger effect = higher value; zero = DMSO, each unit about twofold; AID 434959; actives 0.37% (n = 30,000);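 active means delta delta Cp rounded down to an integer at or above 3, about 3 SD of DMSO wells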;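 further: higher means less YB-1 transcript or more CDIP transcript relative to DMSO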
PD-1 reversal: reversal of PD-1 mediated T-cell inhibition | primary human CD4 T cells, PD-L1 beads, CellTiter-Glo 96 h | activation, % (test concentration not listed) | 29,000 tested, under 10 active | AID 2316; call rule not given here;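 further: 0% = median vehicle wells and 100% = positive control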
Hedgehog inh: Sonic Hedgehog pathway inhibition | Shh-LIGHT2 Gli-luciferase reporter, 30 h | inhibition, % (concentration not given with the values) | actives 2.1% (n = 22,000) | AID 2313;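 active means mean inhibition across valid replicates above about 65%, limit read from the data; inconclusive means mean under the limit, yet half or more replicates past it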;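 further: pathway switched on by Shh-conditioned medium diluted 1 in 25 in low serum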
The depositor's hits bear a star.

`C[C@@H]1CN([C@@H](C)CO)C(=O)c2cc(NC(=O)Cc3cn(C)c4ccccc34)ccc2O[C@H]1CN(C)Cc1ccncc1` gave MITF inh 17, NOMO-1 viab 109*, YB-1 expression -0.45, PD-1 reversal -3 and Hedgehog inh -5.
Screening Cc1ccc(S(=O)(=O)N(C)C[C@@H]2Oc3ccc(NC(=O)Nc4ccc(F)cc4)cc3CC(=O)N([C@@H](C)CO)C[C@@H]2C)cc1 returned MITF inh 36, NOMO-1 viab 104*, YB-1 expression 0.21, PD-1 reversal -2 and Hedgehog inh -80.
`COc1cc(/C=C\C(=O)O)cc(OC)c1OC` gave YB-1 expression 0.043 and Hedgehog inh 21.
Screening C[C@@H]1CN([C@H](C)CO)C(=O)c2cccc(NS(=O)(=O)c3cn(C)cn3)c2O[C@H]1CN(C)Cc1ccc(Cl)c(Cl)c1 returned MITF inh -30, NOMO-1 viab -10, YB-1 expression -0.041, PD-1 reversal 1 and Hedgehog inh -5.
Screening C[C@H]1CN([C@@H](C)CO)C(=O)Cc2cc(NC(=O)C3CCCCC3)ccc2O[C@@H]1CN(C)Cc1ccccc1 returned MITF inh 1, NOMO-1 viab 6, YB-1 expression 0.14, PD-1 reversal 0 and Hedgehog inh 8.
For C[C@@H]1CN([C@@H](C)CO)C(=O)c2cc(NS(=O)(=O)c3ccccc3)ccc2O[C@H]1CN(C)Cc1ccc(Cl)c(Cl)c1 the results were MITF inh 0, NOMO-1 viab 42, YB-1 expression -0.2 and PD-1 reversal 0.
Screening CC(=O)Nc1ccc(NC(=O)CN2C(=O)COc3ccc(Cl)cc32)cc1 returned MITF inh -6, NOMO-1 viab 36 and PD-1 reversal -1.
For C[C@H]1CN([C@@H](C)CO)C(=O)c2cccc(NS(=O)(=O)c3ccccc3)c2O[C@@H]1CN(C)Cc1ccc(C(=O)Nc2ccccc2N)cc1 the results were MITF inh -3, NOMO-1 viab inconclusive, YB-1 expression -0.28 and PD-1 reversal -2.
COc1cc(CC2COC(=O)C2(O)Cc2ccc(O)c(OC)c2)ccc1O (centres undefined) was read as MITF inh 91*, NOMO-1 viab 54, YB-1 expression -2.8, PD-1 reversal -1 and Hedgehog inh -28.
Cc1ccc(C(=O)CCNc2ccc3c(c2)oc2ccccc23)o1 was read as MITF inh -82, NOMO-1 viab -2 and PD-1 reversal -10.
COc1ccc(C)cc1CN1CCC(CNC(=O)Nc2cc(Cl)ccc2C)CC1 was read as MITF inh 24, NOMO-1 viab 122* and PD-1 reversal -12.
`C[C@H](CO)N1C[C@H](C)[C@H](CN(C)Cc2ccc(-c3ccccc3)cc2)Oc2ccc(NC(=O)Nc3ccc4c(c3)OCO4)cc2C1=O` gave MITF inh 7, NOMO-1 viab 14, YB-1 expression 0.76 and PD-1 reversal 3.
O=C(O)CSc1nnc(C2CC2)n1-c1ccccc1 was read as MITF inh -18, NOMO-1 viab 14 and PD-1 reversal 2.
Screening Cc1noc(C)c1S(=O)(=O)Nc1ccc2c(c1)CC(=O)N([C@@H](C)CO)C[C@H](C)[C@H](CN(C)Cc1ccc(C(F)(F)F)cc1)O2 returned MITF inh 8, NOMO-1 viab 83*, YB-1 expression -0.073, PD-1 reversal -3 and Hedgehog inh 18.
C[C@@H]1CN([C@@H](C)CO)C(=O)c2cc(NC(=O)Cc3cn(C)c4ccccc34)ccc2O[C@@H]1CN(C)Cc1ccc(C(=O)Nc2ccccc2N)cc1 was read as MITF inh 0, NOMO-1 viab 99*, YB-1 expression -0.17 and PD-1 reversal -3.
`C[C@H]1CN([C@@H](C)CO)C(=O)Cc2cc(NC(=O)Nc3ccc(C(F)(F)F)cc3)ccc2O[C@H]1CN(C)S(C)(=O)=O` gave MITF inh -9, NOMO-1 viab 90* and YB-1 expression -0.44.
For C[C@@H]1CN([C@H](C)CO)C(=O)Cc2cc(NC(=O)Nc3ccc(C(F)(F)F)cc3)ccc2O[C@H]1CN(C)Cc1ccccc1 the results were MITF inh 12, NOMO-1 viab 65, YB-1 expression 0.03, PD-1 reversal -4 and Hedgehog inh 16.
For C[C@@H]1CCCCO[C@@H](CN(C)C(=O)Nc2cccc3ccccc23)[C@@H](C)CN([C@H](C)CO)C(=O)c2cc(NS(=O)(=O)c3ccccc3)ccc2O1 the results were MITF inh 29, NOMO-1 viab 55, YB-1 expression 0.34, PD-1 reversal -3 and Hedgehog inh 21.
For CC1(C)CC[C@]2(C(=O)O)CC[C@]3(C)C(=CCC4[C@@]5(C)CC[C@H](O[C@@H]6O[C@H](CO)[C@@H](O)[C@H](O)[C@H]6O)C(C)(C)C5CC[C@]43C)[C@@H]2C1 (some centres undefined) the results were MITF inh 45, NOMO-1 viab 120*, YB-1 expression -0.53, PD-1 reversal -10 and Hedgehog inh 89*.
For O=C(NC(=O)c1ccc(OCC(F)(F)F)nc1)NN1CCOCC1 the results were MITF inh -8, NOMO-1 viab -26, YB-1 expression 0.06, PD-1 reversal 1 and Hedgehog inh -15.
Screening CC(NCCc1ccc(O)cc1)C(O)c1ccc(O)cc1 (centres undefined) returned MITF inh 11, NOMO-1 viab -2, YB-1 expression -0.48 and Hedgehog inh 36.
For Cc1nn(Cc2cccc(C(=O)Nc3ccccc3F)c2)c(C)c1Cl the results were MITF inh -45, NOMO-1 viab -2 and PD-1 reversal 2.
Screening CC(C)CC(C(=O)c1ccccc1)c1ccccc1 (centres undefined) returned MITF inh -13, NOMO-1 viab 49, YB-1 expression -0.47, PD-1 reversal 0 and Hedgehog inh -22.
`C[C@H]1CN([C@@H](C)CO)C(=O)c2cc(NC(=O)Nc3ccc(F)cc3)ccc2O[C@@H]1CN(C)S(=O)(=O)c1cccs1` gave MITF inh -14, NOMO-1 viab 25, YB-1 expression 0.49, PD-1 reversal -2 and Hedgehog inh 16.
C[C@@H]1CN([C@@H](C)CO)C(=O)Cc2cc(NC(=O)Nc3cccc4ccccc34)ccc2O[C@@H]1CN(C)Cc1ccc(-c2ccccc2)cc1 was read as MITF inh -2, NOMO-1 viab 52, YB-1 expression 0.19, PD-1 reversal -1 and Hedgehog inh 26.
C[C@H]1CN([C@@H](C)CO)C(=O)c2cccc(NS(=O)(=O)c3ccc(Cl)cc3)c2O[C@H]1CN(C)Cc1ccc(-c2ccccc2)cc1 was read as MITF inh 11, NOMO-1 viab 84*, YB-1 expression -0.026, PD-1 reversal -5 and Hedgehog inh 52.
For COc1ccc(Cl)cc1Nc1nc(N)nc(-c2oc3ccccc3c2C)n1 the results were MITF inh -6, NOMO-1 viab 12 and PD-1 reversal 0.
C=CC1(C)C[C@H](OC(=O)C(C)CO)[C@H]2C(=C)C(=O)O[C@@H]2C1C(=C)CO (some centres undefined) was read as MITF inh 5, NOMO-1 viab 115*, YB-1 expression -0.11, PD-1 reversal -8 and Hedgehog inh 32.
C[C@@H]1CN([C@H](C)CO)C(=O)c2cc(NC(=O)C3CCCCC3)ccc2O[C@@H]1CN(C)Cc1ccccc1 was read as MITF inh -1, NOMO-1 viab -11, YB-1 expression -0.14 and PD-1 reversal -1.
For CCc1cccc2c(C(C(=O)c3ccccc3)c3c[nH]c4c(CC)cccc34)c[nH]c12 the results were MITF inh 44, NOMO-1 viab 111*, YB-1 expression 0.2, PD-1 reversal -1 and Hedgehog inh 27.
`C[C@@H]1CCCCO[C@@H](CN(C)C(=O)C2CCCCC2)[C@@H](C)CN([C@H](C)CO)C(=O)c2cc(NS(=O)(=O)c3ccccc3)ccc2O1` gave MITF inh 54, NOMO-1 viab 101* and YB-1 expression -0.45.
`Cc1cc(C(=O)Nc2cccc3c2O[C@@H](CN(C)C(=O)Nc2ccc4c(c2)OCO4)[C@H](C)CN([C@H](C)CO)C3=O)n(C)n1` gave MITF inh 1, NOMO-1 viab 6, YB-1 expression 0.074, PD-1 reversal 1 and Hedgehog inh 1.
Screening C=CCSc1ncc2c(=S)[nH]c(=S)[nH]c2n1 returned MITF inh 71, NOMO-1 viab 12, YB-1 expression 0.15, PD-1 reversal 0 and Hedgehog inh 65*.
